Compound activity (PubChem BioAssay)
The list is not random: actives were taken first. Their share in the collection is about 10%.
NIH3T3 tox = cytotoxic compounds in NIH 3T3 cells; AID 1345082; actives 4.3% (n = 94,000); NIH 3T3 viability, CellTiter-Glo ATP luminescence, 48-72 h; Potency, µM (highest dose often 96.7 µM), without a hit: at the highest dose activity change, negative = cytotoxicity, most hits filed as inhibitors; further: nearly all actives have a fitted effect of over 55% in size
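ATP-dependent luminescence (CellTiter-Glo) served as the viability signal for NIH 3T3 cells treated with compound for 48 or 72 hr at 37 °C.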
GPT2 inhibitor = GPT2 alanine aminotransferase inhibition; Recombinant GPT2, coupled pyruvate oxidase/HRP Amplex Red fluorescence; actives 0.25% (n = 100,000); Q8TD30; Potency, µM (top dose mostly 57.7 µM), without a hit: at the highest dose activity change, negative = inhibition, usual class: inhibitors; further: nearly all actives have a fitted effect of over 60% in size
Target sequence (Q8TD30 whole entry, looked up): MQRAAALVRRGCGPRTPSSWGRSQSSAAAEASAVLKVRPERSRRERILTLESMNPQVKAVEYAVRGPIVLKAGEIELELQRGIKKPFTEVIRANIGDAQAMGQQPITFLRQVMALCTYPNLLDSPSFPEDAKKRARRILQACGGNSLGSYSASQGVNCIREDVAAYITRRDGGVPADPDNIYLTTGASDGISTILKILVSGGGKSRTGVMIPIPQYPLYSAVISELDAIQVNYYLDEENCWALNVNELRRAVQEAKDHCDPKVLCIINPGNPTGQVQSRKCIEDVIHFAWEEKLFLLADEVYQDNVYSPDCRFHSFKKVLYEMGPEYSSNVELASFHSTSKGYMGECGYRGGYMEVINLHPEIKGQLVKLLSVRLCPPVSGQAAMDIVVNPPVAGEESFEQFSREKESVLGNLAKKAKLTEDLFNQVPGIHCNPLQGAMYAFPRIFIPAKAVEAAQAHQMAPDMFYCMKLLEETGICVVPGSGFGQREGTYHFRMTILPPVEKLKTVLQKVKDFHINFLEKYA
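GPT2 10ng/uL, a-KG 250uM, L-Ala 2mM, HEPES pH7.5 + 0.0001% Tween; 30 min RT. Then Amplex mix (PO/HRP/ThPP), 30 min RT dark, fluorescence. AOA 50uM used as positive control.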
NPR1 antag = blocks ANP-stimulated signaling of human Npr1 receptor. HEK293 hNpr1 GloSensor cGMP, ANP-stimulated luminescence. Potency, µM (titrated, usually from 46.3 µM), for inactives: at the highest dose activity change, negative = inhibition, hits mostly inhibitors. actives 1.6% (n = 76,000). AID 1347048; calls by dose curve; further: nearly all actives have a fitted effect of over 60% in size
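Compound pre-incubated 30 min at room temperature on GloSensor-loaded HEK293 cells stably carrying hNpr1 and the pGS-40F cGMP biosensor. Stimulation uses hNppA at 0.1 nM final; luminescence is taken at baseline and 20 min post-agonist.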
HEK cytotox = HEK 293 cell cytotoxicity | actives 6.6% (n = 94,000) | HEK 293 viability, ATP luminescence (CellTiter-Glo), 48-72 h | Potency, µM (top dose mostly 115 µM), without a hit: top-dose activity change, negative = cytotoxicity, most hits filed as inhibitors; further: nearly all actives have a fitted effect of over 60% in size
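HEK 293 seeded at 250 cells/well receive compound via pintool. After 48 or 72 hr at 37 degree Celsius, 5% CO2 and 95% humidity, CellTiter-Glo is dispensed and luminescence read following 10 min at room temperature.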
Luciferase inh = blocks purified firefly luciferase enzyme activity; P08659; purified P. pyralis luciferase, luminescence, biochemical; Potency, µM (highest dose often 115 µM), usual class: inhibitors; actives 2.5% (n = 76,000); AID 1347043; further: nearly all actives have a fitted effect of over 65% in size
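FLuc 10nM, D-luciferin 10uM, ATP 10uM, Mg acetate 10mM, Tris acetate pH 7.5, Tween/BSA; cpd qHTS; enzyme added last; CCD luminescence.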
Starred values were filed as active, the others as inactive; i = inactive; ? = inconclusive; . = no result shown; [ ] = dose if it differs, or a comment. Unless noted, the call rests on the fitted dose curve; in most records, active means well fitted curve in the direction sought with a large enough effect; inconclusive means small, poorly fitted or top-dose-only effect, or another doubt; inactive means no such curve, though single readings can be large; an effect the other way counts as inactive or inconclusive. On the % scale 0 is the no-effect control and ±100 the full control effect; potency means the concentration at half of the fitted maximal effect.

SMILES | NIH3T3 tox | GPT2 inhibitor | NPR1 antag | HEK cytotox | Luciferase inh
COC(=O)c1ccc(CNC(=O)CC2c3cccnc3C(=O)N2c2ccccc2)cc1 (centres undefined) | -20%[46.1 µM] | 0%[27.3 µM] | . | ? | .
O=C(NCc1ccc(F)cc1)c1nc2sccn2c1-c1cccc(C(F)(F)F)c1 | ? | -2%[88.5 µM] | . | 63µM* | .
Cc1cccc(-c2cccc(CN3CCC(NC(=O)Nc4ccc(Cl)cc4)CC3)c2)c1 | 11µM* | -5% | . | 6.3µM* | .
COc1ccccc1CCC(=O)N[C@@H]1CN(c2ncccn2)C[C@H]1CO | -1% | 0% | 7% | i | i
COc1ccc(CNC(=O)C2CCN(c3nccc(Nc4ccc(OC)cc4)n3)CC2)cc1 | 40µM* | -2% | . | 45µM* | .
CCc1nc(CC)n2ccn(Cc3ccc(OC)cc3)c(=O)c12 | ? | 0% | 2% | ? | i
O=C(NCC1CCN(Cc2cccc(F)c2)CC1)[C@@H]1COCC(=O)N1Cc1ccccc1 | -5% | -2% | -11% | -20% | i
Cc1ccc(CNC(=O)c2ccc3c(c2)CN(Cc2cc(F)c(F)c(F)c2)CCO3)cc1 | ? | -6% | -1% | 35µM* | i
CC(=O)Nc1cccc(-c2cc(-c3ccncc3)c3cncn3c2)c1 | ? | 5%[88.5 µM] | -7%[70.6 µM] | ? | i
COCCNC(=O)[C@H]1C[C@H](Oc2ccccc2)CN1C(=O)NCc1ccc(C)cc1 | -5% | -6% | 0% | i | i
COc1ccc(C(=O)N2CCCC3(C2)NC(=O)N(Cc2ccc(Cl)cc2)C3=O)cc1 (centres undefined) | -20% | i | -13% | 50µM* | i
COCCNc1ncc(-c2ccc(NC(C)=O)cc2)c2c1OCC2 | ? | i | 5%[70.6 µM] | ? | i
COc1ccccc1Nc1ncc2c(n1)CN(C(=O)c1cccc(O)c1)CCN2 | -3%[138 µM] | 4%[88.5 µM] | -26%[70.6 µM] | 100µM* | i
COC(=O)CNC(=O)C1CCCN1Cc1cccc(-c2ccc(C)c(Cl)c2)c1 (centres undefined) | ? | . | . | 40µM* | .
CCN1c2cc(C(=O)NCc3cccc(C(F)(F)F)c3)ccc2C(=O)N2CCCCCC21 (centres undefined) | ? | i | ? | 18µM* | i
O=C(CCc1ccccn1)N1CC[C@@H](N2CCN(c3ccccc3F)CC2)[C@H](O)C1 | 2% | -4% | -3% | 1% | i
O=C(NCc1ccccc1)c1ccc2nnc(-c3cc(C(F)(F)F)cc(C(F)(F)F)c3)n2c1 | ? | 4% | . | 40µM* | .
C[S+](=O)([O-])NCCn1ccc2cc(OC3CCN(C(=O)C4CCCC4)CC3)cnc21 | 100µM* | 5%[88.5 µM] | -27%[70.6 µM] | ? | i
CN(CCc1ccccn1)[C@@H]1[C@H](O)[C@H](CO)O[C@@H]1CN(Cc1ccc(F)cc1)Cc1ccc(F)cc1 | 50µM* | 4% | -23% | 35µM* | i
Cc1cnc(NC(=O)c2ccc3c(c2)OCCN(Cc2ncccn2)C3)s1 | -30%[138 µM] | 1%[88.5 µM] | 0%[70.6 µM] | ? | 40µM*
Fc1ccc(CN2CCNc3cnc(-c4ccccc4)cc3C2)cc1F | 79µM* | -3%[88.5 µM] | -2%[70.6 µM] | ? | i
CN(C)C[C@@H]1CN(Cc2ccccc2)C[C@H]1NS(=O)(=O)c1cccnc1 | -7% | 0% | -3% | i | i
c1ccc(CN2Cc3[nH]cnc3C[C@H]2c2nc(-c3ccccc3)no2)cc1 | ? | ? | -17%[70.6 µM] | 71µM* | i
O=C(Nc1cc(-c2ccncc2)nn1-c1ccccc1)c1ccc(F)cc1 | ? | -7% | . | ? | .
Cc1cn2nc(C(=O)Nc3ccc4c(c3)OCCO4)cc2c(N2CCSCC2)n1 | -15% | -4% | -27% | ? | 11µM*
SMILES | NIH3T3 tox | GPT2 inhibitor | NPR1 antag | HEK cytotox | Luciferase inh
COc1cccc(-c2cn3cc(C(=O)NCC4CCCCC4)nc3s2)c1 | ? | -7% | . | 22µM* | .
Cc1cccc(-c2noc([C@@H]3Cc4nc[nH]c4CN3C(=O)c3ccc(F)cc3)n2)c1 | ? | i | -8%[70.6 µM] | ? | i
CC(C)N1[N]C(=C2C=c3cc(O)ccc3=N2)c2c(N)ncnc21 | . | 0.61µM* | . | . | .
COc1ccc2nc(C[C@@H]3C[C@@H](C(C)C)[C@H](CNCc4ccccc4)C=C3C)[nH]c2c1 | 50µM* | i | -18%[70.6 µM] | 45µM* | i
O=C(c1csc(-c2cccs2)n1)N1CCC2(CCCO2)CC1 | ? | i | 3% | ? | 35µM*
CCC(O)c1cc2n(n1)CCN(C(=O)c1cn(-c3ccccc3)nn1)C2 (centres undefined) | -25% | -4% | 5% | -6% | i
Cc1cc(C)c(CNC(=O)c2nc(-c3cccc(F)c3)cc3c2ccn3C(C)C)c(=O)[nH]1 | ? | 1%[88.5 µM] | -7%[70.6 µM] | 32µM* | i
CC(C)c1nccn1CCCNC(=O)c1ccc(N2CCC(CO)CC2)nc1 | -22% | -5% | 0% | -7% | i
Cn1cc(-c2ccc3c(n2)CN(Cc2ccc(F)cc2)C(=O)CO3)cn1 | ? | -4%[88.5 µM] | -16%[70.6 µM] | ? | i
COCCNC[C@@H]1C=C(C)[C@H](Cc2nnc(-c3ccc(OC)cc3)o2)C[C@H]1C(C)C | 28µM* | ? | 1%[70.6 µM] | 28µM* | i
COc1ccc(CN2CCC3(CC2)C(=NC2CCCC2)NC(=O)N3c2cc(F)cc(F)c2)cc1 | -12% | i | . | -17% | .
Cc1csc(S(=O)(=O)N2CCCC3(CCC(=O)N(CC4CC4)C3)C2)c1 (centres undefined) | ? | 1% | -8% | ? | i
CC(=O)c1c(O)cc(O[C@@H]2O[C@H](CO)[C@@H](O)[C@H](O)[C@H]2O)cc1O | . | i | . | . | .
Cc1ccc(NC(=O)c2cc3c(N4CCSCC4)nc(C)cn3n2)cc1 | ? | i | -3% | ? | i
CC(O)CNc1ccc(-c2nc(CCCc3ccccc3)no2)cn1 (centres undefined) | ? | ? | 1% | ? | 45µM*
Cc1nn2c(c1-c1ccccc1[S+](C)(=O)[O-])N(Cc1ccccc1F)CCC2 | 32µM* | i | -8%[70.6 µM] | ? | i
Cc1ccc(Nc2ccnc(N3CCC(NC(=O)c4ccc(Cl)cc4)CC3)n2)cc1 | 32µM* | i | . | 22µM* | .
O=C(Nc1ccccc1)c1ccc2c(c1)OCCN(c1ccccc1)C2 | -63%[138 µM] | -11%[88.5 µM] | ? | 112µM* | ?
